Assay outcomes (PubChem)
Shown are actives, neighbours in structure and some others; about 1.2% of the full set was active somewhere.
HTT ATP protect: Huntington cell model cytoprotection by ATP luminescence; 230,000 compounds, 0.14% hits; Potency, µM (series often up to 56.4 µM), without a hit: cytoprotection (ATP increase), usual class: activators; PC12 HTT-Q103 induced, cytoprotection, ATP luminescence, 40 h; also: potency is read from the fitted curve at half-maximal effect; % of control where 0% means no effect; nearly all actives have a fitted effect of over 45% in size
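Compounds were screened for protection of PC12 cells against cell death after tebufenozide induction (100 nM final) of mutant Huntingtin exon 1 (Q103) fused to GFP.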
GLA inh pH 4.5: alpha-galactosidase A (human) inhibition, pH 4.5; purified enzyme, 4-MU-alpha-Gal fluorescence, pH 4.5; activity change, negative = inhibition, % at 105 µM; 230,000 tested, under 10 active; AID 1467;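 also: 0% = full activity with enzyme and -100% = basal without enzyme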
Target sequence (P06280 whole entry, looked up): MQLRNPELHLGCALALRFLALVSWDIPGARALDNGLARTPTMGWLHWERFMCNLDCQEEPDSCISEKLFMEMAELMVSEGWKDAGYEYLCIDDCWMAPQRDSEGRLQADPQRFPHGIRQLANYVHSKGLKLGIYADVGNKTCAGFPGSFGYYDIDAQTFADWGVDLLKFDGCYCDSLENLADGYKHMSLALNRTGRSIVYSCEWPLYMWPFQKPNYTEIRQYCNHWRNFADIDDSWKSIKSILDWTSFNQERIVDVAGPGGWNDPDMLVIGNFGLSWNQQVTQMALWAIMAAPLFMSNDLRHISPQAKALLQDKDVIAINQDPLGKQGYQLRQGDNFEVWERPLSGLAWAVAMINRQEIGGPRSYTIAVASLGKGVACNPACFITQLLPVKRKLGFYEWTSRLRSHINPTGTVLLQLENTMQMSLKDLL
aGal spleen mod: alpha-galactosidase A (human) modulation | P06280 | human spleen homogenate, 4MU-alpha-Gal fluorescence, 40 min | Potency, µM (doses to about 80 µM), inactives show at the top dose activity change, negative = inhibition, actives largely listed as inhibitors | 240,000 compounds, 0.008% hits | AID 2107;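 also: potency is read from the fitted curve at half-maximal effect; 0% = enzyme with vehicle and -100% = no enzyme basal signal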
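qHTS titration in buffer at pH 5.0. Alpha-galactosidase activity in spleen homogenate was measured via 4-methylumbelliferone release from 1 mM fluorogenic substrate after 40 min at 37C and a pH 10 stop. AC50 came from Hill fits of control-normalized data.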
PKM2 act: PKM2 (human) enzyme activation; Potency, µM (top dose mostly 57.5 µM), for the others: top-dose activation, usual class: activators; AID 1631; purified PKM2, Kinase-Glo ATP luminescence, activation; response scale: 0% is enzyme alone, no compound; 260,000 compounds, 0.34% hits; also: potency is read from the fitted curve at half-maximal effect; % is scaled to controls: 0 for no effect and ±100 for the full control effect; nearly all actives have a fitted effect of over 55% in size
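Purified hPK-M2 (>95%) run at intermediate activity with 0.1 mM ADP and 0.5 mM PEP in 50 mM imidazole pH 7.2, KCl, MgCl2; 1 h room temperature. ATP formed read by Kinase-Glo luminescence; normalized to uninhibited and no-enzyme controls.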
HttQ103 aggreg: reduces HttQ103-GFP aggregates in PC12 cells | PC12 HttQ103-GFP aggregates, Acumen cytometry, 40 h | Potency, µM (series often up to 46.1 µM), without a hit: top-dose activity change, negative = inhibition, usual class: inhibitors | 220,000 compounds, 1.1% hits | AID 1688; also: potency is read from the fitted curve at half-maximal effect; % is scaled to controls: 0 for no effect and ±100 for the full control effect; nearly all actives have a fitted effect of over 60% in size
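Quantitative HTS on tebufenozide-induced (100 nM) PC12 cells stably expressing polyQ103 Huntingtin exon 1–GFP. Reduction of bright GFP aggregates, detected by laser scanning cytometry after lysis, identified actives across the titration.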
* = called active by the depositor; ? = inconclusive; . = no result given; [ ] = remark or other dose. Calls follow the shape of the dose curve; as a rule, active = well fitted curve in the direction sought with a large enough effect; inconclusive = small, poorly fitted or top-dose-only effect, or another doubt; inactive = no such curve, though single readings can be large; an effect the other way counts as inactive or inconclusive.

SMILES | HTT ATP protect | GLA inh pH 4.5 | aGal spleen mod | PKM2 act | HttQ103 aggreg
Cc1ccc(C)c(NS(=O)(=O)c2ccc(-c3coc(C)n3)cc2)c1 | . | . | . | 8% | .
CC(=O)c1ccc(OC2C=CC(c3ccc(Cl)cc3)OC2CO)cc1 (configuration not stated) | ? | . | 4%[17.5 µM] | . | .
C[C@H](CCC(=O)O)[C@H]1CC[C@@H]2[C@@H]3CC[C@H]4C[C@@H](O)CC[C@@]4(C)[C@@H]3C[C@H](O)[C@@]21C | 7%[10 µM] | . | . | . | .
COc1cccc(OC)c1OCc1cc(C2C3CCCC=C3C(C#N)=C(N)C2(C#N)C#N)c(C)cc1C (configuration not stated) | ? | -9 | 0% | 4.5µM* | -17%
CC(C)C(=O)N[C@@H]1CCCN1C(=O)/C=C\c1ccccc1 | 1%[10 µM] | . | -5%[17.5 µM] | . | .
N#Cc1ccccc1OC[C@H](O)CNCCNC(=O)Nc1ccccc1 | 32µM* | -1 | 9% | . | .
O=C(NC1CCS(=O)(=O)C1)/C(=C/c1ccco1)NC(=O)c1ccccc1 (configuration not stated) | 0.14µM* | 9 | -9% | 0% | 0.18µM*
O=C(O)C[C@H](Cc1ccc2c(c1)OCO2)C(=O)O | 4%[10 µM] | . | . | . | .
Cc1cc(-c2nnc(SCC(=O)Nc3ccccn3)o2)no1 | -8% | -1 | 6% | 16% | -1%
CC(C)C[C@@H](CC(=O)N[C@@H](CCC(=O)O)CC(=O)O)NC(=O)[C@@H]1CCCC[C@H]1NC(=O)C[C@H](CCCN)NC(=O)C[C@H](Cc1ccccc1)NC(=O)[C@@H]1CCCC[C@H]1N | -6%[1.9 µM] | 1 | -16% | . | .
CCc1ccc(NC(=O)CSc2nc3n[nH]c(C)c3c(=N)n2-c2cccc(OC)c2)cc1 | 21%[10 µM] | -3 | 9% | -7% | -17%
Cn1c(Sc2ccc(-c3cccnc3)n2C)ccc1-c1cccnc1 | 17%[10 µM] | . | . | . | .
Cc1cccc(NC2=C/C(=N/S(=O)(=O)c3cccs3)c3ccccc3C2=O)c1 | . | 3 | -1% | -2% | 14%
COc1ccc(Cl)c(N2CCN(CCCNC(=O)Nc3ccc(C)cc3)CC2)c1 | -35% | -11 | 0% | 5% | 35µM*
CC(C)OC(=O)CSc1nc(N)c(C#N)c(-c2cccs2)c1C#N | 19% | 9 | -2% | -2% | 1%
CCN1/C(=C/C=C/c2oc3ccc4ccccc4c3[n+]2CC)Oc2ccc3ccccc3c21 | -75%[10 µM] | -20 | 6% | -8% | 0.89µM*
c1ccc(-c2nn3c(Cn4nnc5ccccc54)nnc3s2)cc1 | 0%[10 µM] | 0 | -13% | -5% | 4%
FC(F)(F)c1cccc(N2CCN(C(=S)NC3CCCCC3)CC2)c1 | -2%[10 µM] | -8 | -5% | -4% | 22µM*
Cc1nc(COC(=O)c2ccc(S(=O)(=O)N3CCCC3)cc2)cs1 | 15% | -10 | 2% | 28µM* | -14%
CCC(C)(C)c1ccc(OCCCC[n+]2ccc(C)cc2)c(C(C)(C)CC)c1 | -80% | -6 | ? | 0% | 18µM*
C/C(CC1CC(C)OC1=O)=N\NC(N)=S (configuration not stated) | -6%[10 µM] | 9 | 10% | -6% | 17%
COC(=O)NC(/C(C(=O)OC)=C(\C)NCc1ccccc1)c1cccc(C)c1 (configuration not stated) | -7%[10 µM] | . | 7%[17.5 µM] | . | .
N#C/C(=C/c1ccc(N2CCCCC2)o1)C(=O)Nc1ccc2ccccc2c1 | 1%[10 µM] | -7 | -6% | 9% | 2.5µM*
C/C(CCC12CC3CC(CC(C3)C1)C2)=N\NC(N)=S | 2.8µM* | 7 | 2% | -1% | -15%[9.22 µM]
Cc1nc(SCC(=O)c2ccccc2)c(C#N)c(-c2ccco2)c1C(=O)NCc1ccco1 | -30% | -4 | -3% | 25µM* | -13%
SMILES | HTT ATP protect | GLA inh pH 4.5 | aGal spleen mod | PKM2 act | HttQ103 aggreg
c1nc2sc3c(c2c2nnnn12)CCC3 | 15% | -4 | -17% | -1% | ?
COC(=O)NC(c1ccc(F)cc1)C(C(C)=O)C(=O)OC (configuration not stated) | -9%[10 µM] | . | -4%[17.5 µM] | . | .
O=[N+]([O-])c1cccc(C2=N[C@@H](Cc3ccccc3)CO2)c1 | -18% | -1 | -5%[119 µM] | . | .
C/C(CCN1CCCCc2nc(C)c(C)cc21)=N\OC[C@@H](O)[C@@H]1O[C@@H]2OC(C)(C)O[C@@H]2[C@H]1O | ? | . | -2%[17.5 µM] | . | .
CCN(C(=O)c1ccc(C(C)(C)C)cc1)c1nnc(Cn2nnc3ccccc32)s1 | 16%[10 µM] | -7 | 1% | 0% | 6.3µM*
Cc1c(C(=O)N2CCC(C)CC2)sc2ncnc(N(C)c3ccccc3)c12 | -19%[10 µM] | -16 | -1% | -3% | 20µM*
CCCCc1ccc(S(=O)(=O)NCCc2ccncc2)cc1 | 20%[10 µM] | -8 | -3% | 2% | ?
O=[N+]([O-])c1cc2c(c(CSc3nnc(Nc4ccccc4)s3)c1)OCOC2 | 22% | 0 | -12% | -9% | 8%
CCCCSc1nc(N)c(C#N)c(-c2cccs2)c1C#N | -54% | -15 | -17% | -21% | 35µM*
CO[C@H]1COC(=O)C/C=C\[C@H](C)[C@@H](OC)COC(=O)[C@H](C)COC(=O)C/C=C\[C@@H]1C | -7%[10 µM] | . | -3%[17.5 µM] | . | .
O=C(NCCc1cn2ccccc2n1)c1cc(COc2ccc3ncccc3c2)on1 | -81% | -20 | 3% | 6% | 11µM*
CCCCCc1ccc(OCCC[n+]2ccccc2)c(CCCCC)c1 | -96%[10 µM] | -4 | 14% | -10% | 3.2µM*
Cc1cc(C(=O)N/N=C/c2cc(Br)ccc2OC(=O)c2ccccc2)n[nH]1 | -36%[10 µM] | 0 | 4% | -1% | 2µM*
Oc1nc(Nc2cccc(Cl)c2)sc1/C=C1\C=Nc2ccccc21 | 7%[10 µM] | -1 | -2% | 3% | 8.9µM*
COc1cccc(Nc2ncc3nc(-c4cc(F)cc(F)c4)c(=O)n(CCC#N)c3n2)c1 | -8% | . | 15% | . | .
O=C(NC1CCCC1)c1cc2c(ccc3ccccc32)o1 | -38% | -7 | 2% | 3% | 11µM*
COc1ccc(N2C(=O)[C@@H]3[C@H](C2=O)[C@H](C(C)=O)N2c4ccccc4C=C[C@@H]32)cc1 | -19%[10 µM] | -1 | -1% | 9% | -12%[9.22 µM]
CCOC(=O)c1cc2c(ccn2C)n1CC(=O)N1CCN(c2cccc(C(F)(F)F)c2)CC1 | -62%[10 µM] | 3 | 3% | 32µM* | ?
CN(C)CCSCCO | 15%[10 µM] | . | . | . | .
O=C(c1ccccc1)N1CCC(c2nc(-c3ccc(S(=O)(=O)NCC4CCCO4)cc3)no2)CC1 (configuration not stated) | -5% | -1 | -6% | -2% | 6.3µM*
Cc1cc(C)cc(/C=C/C2OCC(O)C2Oc2ccc(C3CCCC3)cc2)c1 (configuration not stated) | -3%[10 µM] | . | 2%[17.5 µM] | . | .
COc1ccc(C(=O)NNC(=O)OC(C)(C)C)cc1 | -2%[10 µM] | 1 | 0% | 3% | -2%[9.22 µM]
NC(N)=N/N=C\c1ccc(O)c(C(=O)O)c1 | 1%[10 µM] | . | . | . | .
O=S(=O)(Nc1nc2ccccc2nc1Cl)c1ccc(Br)cc1 | -6% | -9 | 0% | 0% | 10µM*
O=S(=O)(c1ccccc1F)N1CCN(C(=S)NCc2ccccc2)CC1 | . | -4 | 9% | ? | 4%
COc1cc(OC)cc(C(=O)Oc2c(CN3CCOCC3)cc(Cl)c3cccnc23)c1 | -76%[10 µM] | -21 | 0% | -2% | 4.5µM*
Cc1ccc(-c2cc(C(=O)N3CCN(c4ccc(F)cc4)CC3)c3ccccc3n2)o1 | -68% | 2 | -6% | ? | 2%
